Laboratory results as given in PubChem BioAssay AID1159580 (chemical genetic matrix, 2015).
“And” between values parts separate entries of the source, which are not always exact repeats. Equal entries are not always repeated. In all, about 5,500 compounds went through this assay and about 2,000 (36%) were called active. About 18% were inconclusive and are not listed. No stated cut-off is given here; in the data, active means normalized growth mostly below about 0.91 (no sharp cut-off); inconclusive means no clear call, values can overlap the other calls; inactive means mostly above about 0.92. The list shows a part of the results.

Assay: chemical genetic growth profiling, strain panel (AID 1159580);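 further: tested at 20 µM; growth read once vehicle control cultures reached saturation at 30 °C; 1 = growth at the plate median or of vehicle wells; lower values mean less growth of the strain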
Settings: S. cerevisiae deletion strains, growth OD

Measured: normalized growth

COc1ccc2c(c1)OC[C@@H](Cc1ccc(OC)c(OC)c1)[C@@H]2O
inactive: locus YAL013W, strain DEP1, active compounds read low 1.01 | locus YAL021C, strain ccr4, active compounds read low 0.999 | locus YAL026C, strain drs2, active compounds read low 1 | locus YAL030W, strain snc1, active compounds read low 0.994 | locus YBL061C, strain skt5, active compounds read low 0.99 | locus YBR009C, strain hhf1, active compounds read low 0.98 | locus YBR021W, strain FUR4, active compounds read low 0.984 | locus YBR023C, strain chs3, active compounds read low 0.998 | locus YBR171W, strain sec66, active compounds read low 0.99 | locus YBR229C, strain ROT2, active compounds read low 1 | locus YBR231C, strain swc5, active compounds read low 1 | locus YBR279W, strain paf1, active compounds read low 1 | locus YCL011C, strain gbp2, active compounds read low 1 | locus YCL016C, strain dcc1, active compounds read low 0.999 | locus YCL029C, strain bik1, active compounds read low 0.988 | locus YCL069W, strain vba3, active compounds read low 0.996 | locus YCR088W, strain abp1, active compounds read low 0.983 | locus YDL005C, strain med2, active compounds read low 0.975 | locus YDL035C, strain GPR1, active compounds read low 0.99 | locus YDL040C, strain nat1, active compounds read low 0.994 | locus YDL074C, strain BRE1, active compounds read low 0.982 | locus YDL101C, strain DUN1, active compounds read low 1.01 | locus YDL134C, strain PPH21, active compounds read low 1 | locus YDL185W, strain tfp1, active compounds read low 0.997 | locus YDL192W, strain arf1, active compounds read low 0.988 | locus YDR001C, strain nth1, active compounds read low 0.998 | locus YDR069C, strain doa4, active compounds read low 0.996 | locus YDR101C, strain arx1, active compounds read low 0.983 | locus YDR150W, strain NUM1, active compounds read low 1 | locus YDR159W, strain sac3, active compounds read low 0.94 | locus YDR162C, strain NBP2, active compounds read low 0.999 | locus YDR195W, strain ref2 0.973 | locus YDR297W, strain sur2, active compounds read low 0.985 | locus YDR318W, strain mcm21, active compounds read low 0.96 | locus YDR334W, strain swr1, active compounds read low 1.01 | locus YDR335W, strain msn5, active compounds read low 1.01 | locus YDR388W, active compounds read low 0.985 | locus YDR392W, strain spt3, active compounds read low 0.91 | locus YDR502C, strain sam2, active compounds read low 0.977 | locus YEL003W, strain gim4, active compounds read low 1 | locus YEL037C, strain rad23, active compounds read low 1.01 | locus YEL061C, strain CIN8 (second series), active compounds read low 1 | locus YEL061C, strain CIN8, active compounds read low 0.999 | locus YER015W, strain faa2, active compounds read low 1 | locus YER016W, strain bim1, active compounds read low 0.986 | locus YER110C, active compounds read low 0.996 | locus YER111C, strain swi4, active compounds read low 0.998 | locus YER155C, strain BEM2 (second series), active compounds read low 0.99 | locus YER155C, strain BEM2, active compounds read low 0.976 | locus YER167W, strain BCK2, active compounds read low 0.958 | locus YFR010W, strain ubp6, active compounds read low 0.998 | locus YGL078C, strain dbp3, active compounds read low 0.996 | locus YGL086W, strain mad1, active compounds read low 0.978 | locus YGL167C, strain pmr1, active compounds read low 0.977 | locus YGL173C, strain kem1, active compounds read low 1 | locus YGL227W, strain vid30, active compounds read low 0.992 | locus YGL240W, strain doc1, active compounds read low 1.02 | locus YGL248W, strain PDE1, active compounds read low 0.996 | locus YGL253W, strain hxk2, active compounds read low 1.02 | locus YGR078C, strain PAC10, active compounds read low 1.01 | locus YGR135W, strain pre9, active compounds read low 0.997 | locus YGR229C, strain SMI1, active compounds read low 0.993 | locus YGR252W, strain gcn5, active compounds read low 0.922 | locus YHR013C, strain ard1, active compounds read low 0.966 | locus YHR027C, strain rpn1, active compounds read low 1.02 | locus YHR030C, strain SLT2, active compounds read low 0.995 and 1.01 | locus YHR079C, strain IRE1 (second series), active compounds read low 0.981 | locus YHR079C, strain IRE1, active compounds read low 1.01 | locus YHR094C, strain hxt1, active compounds read low 0.989 | locus YHR129C, strain ARP1, active compounds read low 0.993 | locus YHR142W, strain chs7, active compounds read low 1.01 | locus YHR200W, strain rpn10, active compounds read low 0.987 | locus YIL066C, strain RNR3, active compounds read low 1 | locus YIL073C, strain SPO22, active compounds read low 0.998 | locus YIL125W, strain kgd1, active compounds read low 0.996 | locus YIR030C, strain dcg1, active compounds read low 0.986 | locus YJL092W, strain hpr5, active compounds read low 0.994 | locus YJL095W, strain BCK1 (second series), active compounds read low 1 | locus YJL095W, strain BCK1, active compounds read low 0.989 and 0.952 | locus YJL115W, strain asf1, active compounds read low 1 | locus YJL129C, strain trk1, active compounds read low 0.94 | locus YJL134W, strain LCB3, active compounds read low 1 | locus YJL154C, strain vps35, active compounds read low 1 | locus YJL164C, strain tpk1, active compounds read low 0.99 | locus YJL166W, strain qcr8, active compounds read low 1.01 | locus YJL168C, strain set2, active compounds read low 0.99 | locus YJL187C, strain SWE1 (second series), active compounds read low 1 | locus YJL187C, strain SWE1, active compounds read low 0.998 | locus YJR043C, strain POL32, active compounds read low 0.953 | locus YJR066W, strain TOR1, active compounds read low 0.975
active: locus YDR137W, strain rgp1, active compounds read low 0.802
